The values that follow come from PubChem BioAssay (EPA / NIEHS).

The source made the active and inactive calls. Rule for the calls: active = hit-call score of the fitted dose curve at least 0.9, where 1 is the maximum; inactive = score below 0.9.

The target in the test is X-box-binding protein 1 (Homo sapiens) (UniProt P17861). The experiment in a line: ATG_Xbp1_CIS: Attagene CIS-FACTORIAL HepG2 Assay for human X-box Binding Protein 1 (XBP1) (AID 2282972). Conditions: HepG2 XBP1 cis-element reporter, Attagene multiplex; actives raise or lower the signal. As for the experimental part: ATG_CIS is a cell-based, multiplexed-readout assay that uses HepG2, a human liver cell line, with measurements taken at 24 hours after chemical dosing in a 24-well plate.ATG_Xbp1_CIS is one of 52 assay component(s) measured or calculated from the ATG_CIS assay. It is designed to make measurements of mRNA induction, a form of inducible reporter, as detected with fluorescence intensity signals by Reverse transcription polymerase chain reaction (RT-PCR) and Capillary electrophoresis technology.Data from the assay component ATG_Xbp1_CIS was analyzed into 1 assay endpoint. This assay endpoint, ATG_Xbp1_CIS, was analyzed with bidirectional fitting relative to DMSO as the negative control and baseline of activity. Using a type of inducible reporter, measures of mRNA for gain or loss-of-signal activity can be used to understand the reporter gene at the transcription factor-level as they relate to the gene XBP1. Furthermore, this assay endpoint can be referred to as a primary readout, because this assay has produced multiple assay endpoints where this one serves a reporter gene function. To generalize the intended target to other relatable targets, this assay endpoint is annotated to the dna binding intended target family, where the subfamily is basic leucine zipper.
X-box-binding protein 1 (Homo sapiens), sequence (P17861 whole entry, looked up): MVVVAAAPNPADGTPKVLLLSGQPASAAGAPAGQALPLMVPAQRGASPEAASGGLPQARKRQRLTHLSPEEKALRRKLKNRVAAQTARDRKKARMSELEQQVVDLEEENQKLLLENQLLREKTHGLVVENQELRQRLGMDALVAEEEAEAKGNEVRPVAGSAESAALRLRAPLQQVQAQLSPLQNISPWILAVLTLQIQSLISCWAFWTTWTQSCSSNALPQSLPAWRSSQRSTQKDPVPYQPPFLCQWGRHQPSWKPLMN
Human liver HepG2 cells are transiently transfected with multiple reporter transcription units (MRTUs) in 6-well plates using FuGene 6 reagent (Roche; 3 ml FuGene/1 mg DNA). The MRTU constructs are regulated by a cis-regulating element (promoter). […] A major difference between the CIS and TRANS system is that in CIS activities of endogenous TFs are measured, whereas the TRANS assay evaluates changes in activities of exogenous, chimeric NR-Gal4 proteins. […] At the end of 24 hour incubation, total RNA was isolated using TriZol reagent (Invitrogen). The isolated RNA is then reverse-transcribed using oligo(dT) primer and Mo-MLV reverse transcriptase (Invitrogen) with DNAse I (Ambion) treatment for 30 min. The one-tenth of the produced cDNA was amplified by PCR using Taq DNA polymerase (Invitrogen) and two reporter sequence-specific primers. The PCR products were fluorescently labeled by primer extension with 6-arboxyfluorescein (6-FAM) 5'-labeled reporter sequence-specific primer (2 min at 95 C, 20 s at 68 C and 10 min at 72 C) and these products were digested with 5U of HpaI (New England Biolabs) for 2h at 37 C. The fragments were purified using Qiaquick PCR columns (Qiagen), analyzed on an ABI 3130xL genetic analyzer (Applied Biosystems) with peak positions identified by using a set of X-rhodamine (ROX)-labeled MapMarker1000 molecular weight standards (BioVentures). The raw capillary electrophoresis data was processed using Attagraph software (Attagene).
`FC1(F)C(F)(F)C(F)(F)C2(F)C(F)(C1(F)F)C(F)(F)C(F)(F)C1(F)C(F)(F)C(F)(F)C(F)(F)C(F)(F)C12F` (stereo not given): the call was inactive.

Take `CCC/C=C/C=O`: the result was inactive.

Consider `COc1cc(C)cc(O)c1`, for which the compound was classed as inactive.

Regarding `CC(C)=CCO`, the result was inactive.

The term AC50 denotes the concentration at which the activity in the assay is half-maximal. As to `Clc1ccc2c(c1)C(N1CCNCC1)=Nc1ccccc1O2`, the AC50 was 33.4 µM (active).

Regarding `C=C(C)[C@@H]1CCC2=CC(=O)C[C@@H](C)[C@]2(C)C1`, the compound was called inactive.

For `COc1ccc(NC(=O)CC(C)=O)cc1`, the outcome was inactive.

As for `O=S(=O)(O)NC1CCCCC1`, the call was inactive.

Turning to `N#Cc1nc(Cl)c(Cl)c(Cl)c1Cl`, the AC50 is 5.85 µM (active).

In the case of `CCN(CC)CCOC(=O)c1ccc(N)cc1`, the outcome was inactive.

Consider `CCCCN`, for which the outcome was inactive.

As to `CC(=O)O[C@H](CC(=O)[O-])C[N+](C)(C)C`, the result was inactive.

As to `O=C[C@@H](O)[C@H](O)[C@H](O)CO`, the compound was classed as inactive.

In the case of `C=C(C)C(=O)OCCOC(=O)CC(C)=O`, the compound was called inactive.

With `O=C[C@H](O)[C@H](O)[C@H](O)CO`, the call was inactive.

For `N#Cc1ccc(CC(=NNC(=O)Nc2ccc(OC(F)(F)F)cc2)c2cccc(C(F)(F)F)c2)cc1`, the call was inactive.

Consider `CN(C)CCCN`, for which the call was inactive.

In the case of `c1ccc2sc(SN(C3CCCCC3)C3CCCCC3)nc2c1`, the result was inactive.

As for `COc1cccc(OC)c1`, the compound was called inactive.

`CC(=O)OCC=Cc1ccccc1`: the compound was classed as inactive.

As for `Cc1ccc(S)cc1`, the AC50 was 53.5 µM (active).

Regarding `C#C[C@]1(O)CC[C@H]2[C@@H]3CCC4=Cc5oncc5C[C@]4(C)[C@H]3CC[C@@]21C`, the AC50 is 42.1 µM (active).

Take `CCCc1c(OCCCOc2ccc(OCC(=O)O)cc2)ccc(C(C)=O)c1O`: the outcome was inactive.

For the compound `Clc1ccc(Cl)c(Cl)c1Cl`, the compound was classed as inactive.

In the case of `CCCCCC(CO)CCC` (stereo not given), the outcome was inactive.

For `COc1nc(C)nc(N)n1`, the compound was called inactive.

For `CNCCCC12CCC(c3ccccc31)c1ccccc12`, the AC50 was 14.9 µM (active).

Consider `CCCC1CCC(=O)O1` (stereo not given), for which the result was inactive.

On to `O=[N+]([O-])c1ccc(C=Cc2ccc([N+](=O)[O-])cc2S(=O)(=O)O)c(S(=O)(=O)O)c1`, for which the compound was called inactive.

For the compound `Cc1c(Cl)c(=O)oc2cc(O)ccc12`, the compound was classed as inactive.

As to `OCc1cccnc1`, the call was inactive.

As to `O=S(=O)(O)c1ccc(O)c2ncccc12`, the compound was classed as inactive.

On to `ClCCCl`, for which the outcome was inactive.

As for `CC(C)(C)NC(N)=O`, the call was inactive.

In the case of `O=Cc1ccc(F)cc1`, the compound was classed as inactive.

Consider `Cc1ncc([N+](=O)[O-])n1C`, for which the result was inactive.

As to `O=c1oc(=O)c2cc3c(=O)oc(=O)c3cc12`, the compound was called inactive.

Consider `Cc1c(N(C)C)c(=O)n(-c2ccccc2)n1C`, for which the compound was called inactive.

As for `CC(C)=CCCC(C)CC=O` (stereo not given), the call was inactive.

As to `CC1=CCC(O)(C(C)C)CC1` (stereo not given), the result was inactive.
